Here are results for eight compounds from PubChem BioAssay (EPA / NIEHS).

For assay [1], the target named is Paired box protein Pax-6 (Homo sapiens) (UniProt P26367). In words: ATG_Pax6_CIS: Attagene CIS-FACTORIAL HepG2 Assay for human Paired Box 6 (PAX6) (AID 2282956). Particulars: HepG2 CIS-FACTORIAL PAX6 reporter transcription, RNA readout; actives raise or lower the signal. The method, boiled down:
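Fluorescent RT-PCR products separated by capillary electrophoresis report PAX6-linked promoter mRNA in HepG2 cells 24 h post-dose. Curves fitted bidirectionally, DMSO as negative control.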

Assay [2] in a line: ATG_PPRE_CIS: Attagene CIS-FACTORIAL HepG2 Assay for human Peroxisome Proliferator-activated Response Element (PPRE) (AID 2282958). Particulars: HepG2 PPRE cis-element reporter, Attagene transcription factor profiling; actives raise or lower the signal. The method, boiled down: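 HepG2 cells transiently transfected with multiplexed cis-element reporter units measure endogenous transcription factor activity. After 24 h compound exposure, reporter mRNA is quantified by RT-PCR, 6-FAM labeling, HpaI digestion and capillary electrophoresis; bidirectional fits are made against DMSO baseline.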

Assay [3] is described as follows: ATG_RORE_CIS: Attagene CIS-FACTORIAL HepG2 Assay for human RAR-related Orphan Receptor Element (RORE) (AID 2282959). The conditions noted are these: HepG2 Attagene cis-factorial RORE reporter, mRNA; actives raise or lower the signal. The method, boiled down: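 HepG2 cells transiently transfected with multiple cis-element reporter transcription units, exposed to chemical for 24 h. Reporter mRNA quantified by RT-PCR, 6-FAM primer-extension labeling, HpaI digestion and capillary electrophoresis; bidirectional fit versus DMSO baseline.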

Assay [4] can be described thus: ATG_Sox_CIS: Attagene CIS-FACTORIAL HepG2 Assay for human SRY-box transcription factor (SOX) (AID 2282960). The conditions noted are these: HepG2 Attagene cis-factorial SOX reporter, mRNA; actives raise or lower the signal. A digest of the protocol: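 HepG2 cells transiently transfected with cis-element-driven multiple reporter transcription units, dosed 24 h; reporter mRNA measured by RT-PCR, FAM labelling, HpaI digestion and capillary electrophoresis. Bidirectional fit versus DMSO baseline.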

In assay [5] the target is Transcription factor Sp1 (Homo sapiens) (UniProt P08047). In words: ATG_Sp1_CIS: Attagene CIS-FACTORIAL HepG2 Assay for human Specificity Protein 1 (Sp1) (AID 2282961). The conditions noted are these: HepG2 Sp1 cis-reporter transcription, actives raise or lower the signal. A digest of the protocol: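 HepG2 cells transiently transfected with multiple reporter transcription units driven by cis-regulatory elements; Sp1-responsive reporter mRNA measured 24 h after dosing by RT-PCR and capillary electrophoresis fluorescence, fitted bidirectionally against DMSO baseline.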

The nature of assay [6]: ATG_SREBP_CIS: Attagene CIS-FACTORIAL HepG2 Assay for human Sterol Regulatory Element Binding (SREBP) (AID 2282962). Particulars: HepG2 Attagene cis-factorial SREBP reporter, mRNA; actives raise or lower the signal. The method, boiled down: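 Endogenous factor activity is measured in HepG2 through multiplexed reporter units under cis-element control. Following a 24 h incubation, reporter transcripts are reverse-transcribed, PCR-amplified and sized by capillary electrophoresis; activity is fitted in both directions relative to DMSO.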

The target in assay [7] is Signal transducer and activator of transcription 3 (Homo sapiens) (UniProt P40763). Nature of the assay: ATG_STAT3_CIS: Attagene CIS-FACTORIAL HepG2 Assay for human Signal Transducer and Activator of Transcription 3 (STAT3) (AID 2282963). Particulars: HepG2, Attagene cis-factorial STAT3 reporter transcription; actives raise or lower the signal. The method, boiled down: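 Uses human liver HepG2 transiently carrying cis-regulated reporter transcription units. Following 24 h dosing, reporter mRNA induction was detected by RT-PCR and capillary electrophoresis, analysed bidirectionally versus DMSO.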

A short description of assay [8]: ATG_TA_CIS: Attagene CIS-FACTORIAL HepG2 Assay for human TA Basal Promoter (AID 2282964). Particulars: HepG2 Attagene CIS-factorial TA basal promoter reporter; actives raise or lower the signal. A digest of the protocol: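 Cis-factorial format in HepG2: reporters report endogenous factors, not chimeric Gal4 fusions. After 24 h treatment, reporter transcripts were measured by RT-PCR-capillary electrophoresis fluorescence, analysed bidirectionally versus DMSO.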

Assay [9] in a line: ATG_TCF_b_cat_CIS: Attagene CIS-FACTORIAL HepG2 Assay for human T-Cell-Factor with beta-catenin (TCF/b-cat) (AID 2282965). The conditions noted are these: HepG2 TCF/beta-catenin cis-reporter transcription, actives raise or lower the signal. The method, boiled down:
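Using capillary electrophoresis as the read-out, labelled reporter cDNA fragments from transiently transfected HepG2 were sized and quantified. Exposure lasted 24 hours; activity in either direction was referenced to DMSO.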

Assay [10] in a line: ATG_TAL_CIS: Attagene CIS-FACTORIAL HepG2 Assay for human TAL Basal Promoter (AID 2282966).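 Note: background control endpoint measuring basal TAL promoter reporter mRNA not a specific factor.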 Particulars: HepG2 Attagene cis-factorial TAL promoter reporter; actives raise or lower the signal. The method, boiled down: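 Background-control endpoint: basal TAL promoter reporter transcripts in transiently transfected HepG2, measured 24 h after dosing. Read-out by RT-PCR with fluorescent primer extension and capillary electrophoresis; gain or loss of signal fitted relative to DMSO.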

A short description of assay [11]: ATG_TGFb_CIS: Attagene CIS-FACTORIAL HepG2 Assay for human Transforming Growth Factor (TGF) (AID 2282967). Particulars: HepG2 Attagene CIS TGFb reporter, mRNA transcription; actives raise or lower the signal. A digest of the protocol: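 Multiplexed cis-reporter HepG2 system, 24 h treatment; mRNA induction read by fluorescence after RT-PCR and CE; DMSO negative control, bidirectional curve fitting.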

A short description of assay [12]: ATG_VDRE_CIS: Attagene CIS-FACTORIAL HepG2 Assay for human Vitamin D Receptor Element (VDRE) (AID 2282968). Particulars: HepG2 VDRE cis-reporter transcription, actives raise or lower the signal. A digest of the protocol:
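Transfected HepG2 reporter cells, chemical treatment 24 h. RNA isolated, cDNA amplified with reporter-specific primers, products analysed by capillary electrophoresis. Endpoint fitted in both directions versus DMSO.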

In assay [13] the target is Nuclear receptor subfamily 1 group I member 3 (Homo sapiens) (UniProt Q14994). In words: ATG_CAR_TRANS: Attagene TRANS-FACTORIAL HepG2 Assay for human Constitutive Androstane Receptor (CAR) (AID 2282969; active = hit-call score of the fitted dose curve at least 0.9, where 1 is the maximum;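 note: activators raise reporter mRNA above DMSO so AC50 marks induction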). Particulars: HepG2 Attagene TRANS-FACTORIAL CAR reporter. A digest of the protocol: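 Steps: transient transfection of HepG2 with multiple GAL4-UAS reporter units; 24 h compound incubation; RNA isolation, RT-PCR, 6-FAM primer extension, HpaI digest; capillary electrophoresis. Gain-of-signal relative to DMSO negative control.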

Assay [14] concerns the target X-box-binding protein 1 (Homo sapiens) (UniProt P17861). In words: ATG_Xbp1_CIS: Attagene CIS-FACTORIAL HepG2 Assay for human X-box Binding Protein 1 (XBP1) (AID 2282972). Particulars: HepG2 XBP1 cis-element reporter, Attagene multiplex; actives raise or lower the signal. The method, boiled down: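 Multiplexed cis-reporter readout in transfected HepG2 liver cells. Exposure lasted 24 hours. Activity in either direction was fitted against DMSO as negative control and baseline.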

Assay [15] in a line: ATG_PXRE_CIS: Attagene CIS-FACTORIAL HepG2 Assay for human Pregnane X Receptor Element (PXRE) (AID 2282957). The conditions noted are these: HepG2 Attagene CIS-FACTORIAL PXRE reporter, mRNA; actives raise or lower the signal. A digest of the protocol:
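Reporter transcripts under endogenous PXR-responsive cis-regulation quantified from total RNA of transfected HepG2 cells 24 h post-dosing, via RT-PCR with fluorescent primer extension and capillary electrophoresis. Gain or loss of signal fitted against DMSO baseline.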

In assay [16] the target is Steroid hormone receptor ERR1 (Homo sapiens) (UniProt P11474). Nature of the assay: ATG_ERRa_TRANS: Attagene TRANS-FACTORIAL HepG2 Assay for human Estrogen-Related Receptor alpha (ERRa) (AID 2282971; active = hit-call score of the fitted dose curve at least 0.9, where 1 is the maximum). Particulars: HepG2 Attagene TRANS reporter, ERRa transactivation. The method, boiled down: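 Reporter transcripts from ERRa-Gal4 chimera activity measured in transiently transfected human HepG2 cells 24 hours after dosing, using RT-PCR with 6-FAM primer extension, HpaI digestion and capillary electrophoresis; DMSO is baseline.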

For assay [17], the target named is Estrogen-related receptor gamma (Homo sapiens) (UniProt P62508). Nature of the assay: ATG_ERRg_TRANS: Attagene TRANS-FACTORIAL HepG2 Assay for human Estrogen-Related Receptor gamma (ERRg) (AID 2282977; active = hit-call score of the fitted dose curve at least 0.9, where 1 is the maximum;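 note: hits increase reporter signal over DMSO so potencies reflect activators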). Particulars: HepG2 Attagene TRANS reporter, ERRg transactivation. A digest of the protocol:
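Exogenous NR-Gal4 chimera activity was assessed in HepG2 cells bearing transfected GAL4-UAS reporters. After 24 h dosing, total RNA underwent RT-PCR, fluorescent primer extension and HpaI digestion before capillary electrophoresis, with gain of signal scored against DMSO.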

Assay [18] is described as follows: ATG_M_19_TRANS: Attagene TRANS-FACTORIAL HepG2 Assay for M19 Transcription Factor (Internal Marker) (AID 2282974; active = hit-call score of the fitted dose curve at least 0.9, where 1 is the maximum). The conditions noted are these: HepG2 Attagene TRANS-FACTORIAL M19 internal marker reporter. The method, boiled down: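 HepG2 cells transiently transfected with multiple GAL4-UAS reporter transcription units were exposed to chemicals for 24 h. Reporter mRNA was read by RT-PCR, 6-FAM primer extension, HpaI digestion and capillary electrophoresis; gain of signal fitted relative to DMSO.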

Assay [19] can be described thus: ATG_GAL4_TRANS: Attagene TRANS-FACTORIAL HepG2 Assay for GAL4 (Internal Marker) (AID 2282976; active = hit-call score of the fitted dose curve at least 0.9, where 1 is the maximum). Particulars: HepG2 Attagene TRANS GAL4 internal marker reporter. A digest of the protocol:
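In transfected human HepG2 liver cells dosed 24 h, GAL4 reporter mRNA serves as a baseline marker. Detection by RT-PCR with fluorescent capillary electrophoresis, activity fitted upward relative to DMSO.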

Assay [20] concerns the target Estrogen receptor (Homo sapiens) (UniProt P03372). Nature of the assay: ATG_ERa_TRANS: Attagene TRANS-FACTORIAL HepG2 Assay for human Estrogen Receptor alpha (ERa) (AID 2282970; active = hit-call score of the fitted dose curve at least 0.9, where 1 is the maximum). Particulars: HepG2 Attagene TRANS ERa GAL4 reporter, mRNA. The method, boiled down: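 Reporter transcripts were measured 24 h after dosing by RT-PCR with fluorescent primer extension and capillary electrophoresis. The system is transiently transfected HepG2 expressing exogenous NR-Gal4 chimeras driving GAL4-UAS reporters; DMSO is the baseline.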

Inconclusive results are not listed. Activity calls are given as the source filed them. Rule for the calls, unless noted: active = hit-call score of the fitted dose curve at least 0.9, where 1 is the maximum; inactive = score below 0.9.

Paired box protein Pax-6 (Homo sapiens), sequence (P26367 whole entry, looked up): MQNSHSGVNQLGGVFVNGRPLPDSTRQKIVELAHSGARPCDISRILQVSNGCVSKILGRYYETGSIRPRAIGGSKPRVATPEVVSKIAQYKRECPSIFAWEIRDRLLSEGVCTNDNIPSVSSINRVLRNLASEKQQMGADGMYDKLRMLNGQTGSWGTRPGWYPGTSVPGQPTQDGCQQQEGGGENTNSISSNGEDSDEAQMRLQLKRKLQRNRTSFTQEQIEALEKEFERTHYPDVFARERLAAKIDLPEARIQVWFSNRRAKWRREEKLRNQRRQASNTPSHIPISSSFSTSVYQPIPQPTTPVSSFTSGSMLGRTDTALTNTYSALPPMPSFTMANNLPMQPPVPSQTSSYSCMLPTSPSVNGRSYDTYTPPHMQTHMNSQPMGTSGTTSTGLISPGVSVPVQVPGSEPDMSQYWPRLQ
Transcription factor Sp1 (Homo sapiens), sequence (P08047 whole entry, looked up): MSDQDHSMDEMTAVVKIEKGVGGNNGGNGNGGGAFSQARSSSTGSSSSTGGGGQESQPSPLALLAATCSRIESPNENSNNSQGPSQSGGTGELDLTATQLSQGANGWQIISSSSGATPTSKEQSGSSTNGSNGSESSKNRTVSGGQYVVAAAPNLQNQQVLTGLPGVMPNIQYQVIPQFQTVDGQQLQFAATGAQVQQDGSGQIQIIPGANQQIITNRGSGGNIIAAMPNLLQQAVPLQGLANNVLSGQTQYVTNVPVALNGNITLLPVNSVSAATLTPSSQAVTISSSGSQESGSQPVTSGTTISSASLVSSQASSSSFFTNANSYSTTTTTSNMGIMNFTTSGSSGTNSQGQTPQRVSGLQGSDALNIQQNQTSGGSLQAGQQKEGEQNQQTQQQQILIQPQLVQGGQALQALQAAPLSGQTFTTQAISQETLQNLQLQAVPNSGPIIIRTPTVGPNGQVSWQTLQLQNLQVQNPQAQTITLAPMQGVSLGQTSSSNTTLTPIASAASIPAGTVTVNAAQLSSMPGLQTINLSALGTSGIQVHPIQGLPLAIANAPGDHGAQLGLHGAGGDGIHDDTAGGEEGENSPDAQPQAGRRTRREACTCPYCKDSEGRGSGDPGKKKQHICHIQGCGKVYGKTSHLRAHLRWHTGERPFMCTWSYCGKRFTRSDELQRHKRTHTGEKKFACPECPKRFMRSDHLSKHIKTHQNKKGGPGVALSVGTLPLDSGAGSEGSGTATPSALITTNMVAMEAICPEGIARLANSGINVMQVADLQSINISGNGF
X-box-binding protein 1 (Homo sapiens), sequence (P17861 whole entry, looked up): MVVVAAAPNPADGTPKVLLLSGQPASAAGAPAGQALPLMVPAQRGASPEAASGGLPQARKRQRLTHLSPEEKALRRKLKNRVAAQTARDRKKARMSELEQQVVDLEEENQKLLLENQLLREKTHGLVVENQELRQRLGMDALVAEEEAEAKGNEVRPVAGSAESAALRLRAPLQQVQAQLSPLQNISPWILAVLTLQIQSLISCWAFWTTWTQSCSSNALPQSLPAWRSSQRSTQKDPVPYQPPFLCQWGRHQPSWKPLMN
Signal transducer and activator of transcription 3 (Homo sapiens), sequence (P40763 whole entry, looked up): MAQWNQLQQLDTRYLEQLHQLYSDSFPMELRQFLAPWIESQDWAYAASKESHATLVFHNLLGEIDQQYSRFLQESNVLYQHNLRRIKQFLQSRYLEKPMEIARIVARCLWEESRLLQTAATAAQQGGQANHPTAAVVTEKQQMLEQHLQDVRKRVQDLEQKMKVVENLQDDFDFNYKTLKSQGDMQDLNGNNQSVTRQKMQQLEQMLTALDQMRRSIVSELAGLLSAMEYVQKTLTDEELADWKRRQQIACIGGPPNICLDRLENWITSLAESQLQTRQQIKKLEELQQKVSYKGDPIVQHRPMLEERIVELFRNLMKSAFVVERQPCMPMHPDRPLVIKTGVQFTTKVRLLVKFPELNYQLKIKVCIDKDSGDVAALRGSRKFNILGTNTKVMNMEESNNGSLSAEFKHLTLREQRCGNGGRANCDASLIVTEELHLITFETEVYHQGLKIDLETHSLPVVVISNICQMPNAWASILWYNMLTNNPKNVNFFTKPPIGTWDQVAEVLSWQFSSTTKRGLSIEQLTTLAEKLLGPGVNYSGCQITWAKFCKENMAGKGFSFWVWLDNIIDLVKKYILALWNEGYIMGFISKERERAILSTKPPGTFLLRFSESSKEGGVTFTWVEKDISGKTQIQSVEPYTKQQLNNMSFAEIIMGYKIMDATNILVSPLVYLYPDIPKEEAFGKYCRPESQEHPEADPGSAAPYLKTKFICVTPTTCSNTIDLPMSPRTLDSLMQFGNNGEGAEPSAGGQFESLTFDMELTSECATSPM
Estrogen receptor (Homo sapiens), sequence (P03372 whole entry, looked up, the tested form may be a part): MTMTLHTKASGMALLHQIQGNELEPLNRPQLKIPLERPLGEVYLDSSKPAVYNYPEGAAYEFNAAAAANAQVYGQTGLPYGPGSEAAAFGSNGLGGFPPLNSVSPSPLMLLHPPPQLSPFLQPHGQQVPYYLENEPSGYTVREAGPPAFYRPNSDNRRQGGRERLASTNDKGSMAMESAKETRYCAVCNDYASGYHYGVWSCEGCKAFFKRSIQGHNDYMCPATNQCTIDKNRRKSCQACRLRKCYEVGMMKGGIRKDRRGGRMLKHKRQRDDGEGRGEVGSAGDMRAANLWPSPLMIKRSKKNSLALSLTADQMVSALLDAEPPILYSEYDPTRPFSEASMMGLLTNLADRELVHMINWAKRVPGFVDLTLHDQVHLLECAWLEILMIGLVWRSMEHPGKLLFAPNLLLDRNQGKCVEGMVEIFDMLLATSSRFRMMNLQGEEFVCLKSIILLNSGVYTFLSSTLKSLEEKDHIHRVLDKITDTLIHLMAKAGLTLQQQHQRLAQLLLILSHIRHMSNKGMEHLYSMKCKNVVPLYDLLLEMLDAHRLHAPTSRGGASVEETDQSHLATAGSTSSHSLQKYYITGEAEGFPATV
Nuclear receptor subfamily 1 group I member 3 (Homo sapiens), sequence (Q14994 whole entry, looked up, the tested form may be a part): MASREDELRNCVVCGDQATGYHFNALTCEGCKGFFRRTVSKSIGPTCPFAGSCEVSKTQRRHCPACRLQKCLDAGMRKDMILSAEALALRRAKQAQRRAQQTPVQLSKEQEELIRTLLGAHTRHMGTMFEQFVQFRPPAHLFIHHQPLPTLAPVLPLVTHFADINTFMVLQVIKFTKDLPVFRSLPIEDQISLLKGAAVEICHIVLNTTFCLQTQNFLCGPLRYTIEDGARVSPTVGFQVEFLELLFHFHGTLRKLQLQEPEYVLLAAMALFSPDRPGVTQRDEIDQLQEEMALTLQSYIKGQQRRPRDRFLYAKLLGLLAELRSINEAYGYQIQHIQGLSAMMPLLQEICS
Estrogen-related receptor gamma (Homo sapiens), sequence (P62508 whole entry, looked up, the tested form may be a part): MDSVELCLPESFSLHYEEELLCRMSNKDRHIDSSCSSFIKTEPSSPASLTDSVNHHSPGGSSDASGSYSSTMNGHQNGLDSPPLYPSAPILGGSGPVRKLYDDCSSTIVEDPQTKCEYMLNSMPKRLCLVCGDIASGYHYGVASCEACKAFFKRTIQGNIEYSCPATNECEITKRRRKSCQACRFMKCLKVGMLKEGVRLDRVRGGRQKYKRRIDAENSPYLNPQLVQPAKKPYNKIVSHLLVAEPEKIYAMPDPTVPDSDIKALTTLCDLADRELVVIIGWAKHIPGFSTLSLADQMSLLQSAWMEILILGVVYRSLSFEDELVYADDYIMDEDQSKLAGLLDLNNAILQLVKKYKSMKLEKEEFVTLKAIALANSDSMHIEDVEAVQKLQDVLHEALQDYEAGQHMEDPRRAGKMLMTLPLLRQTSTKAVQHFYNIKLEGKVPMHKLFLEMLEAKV
Steroid hormone receptor ERR1 (Homo sapiens), sequence (P11474 whole entry, looked up, the tested form may be a part): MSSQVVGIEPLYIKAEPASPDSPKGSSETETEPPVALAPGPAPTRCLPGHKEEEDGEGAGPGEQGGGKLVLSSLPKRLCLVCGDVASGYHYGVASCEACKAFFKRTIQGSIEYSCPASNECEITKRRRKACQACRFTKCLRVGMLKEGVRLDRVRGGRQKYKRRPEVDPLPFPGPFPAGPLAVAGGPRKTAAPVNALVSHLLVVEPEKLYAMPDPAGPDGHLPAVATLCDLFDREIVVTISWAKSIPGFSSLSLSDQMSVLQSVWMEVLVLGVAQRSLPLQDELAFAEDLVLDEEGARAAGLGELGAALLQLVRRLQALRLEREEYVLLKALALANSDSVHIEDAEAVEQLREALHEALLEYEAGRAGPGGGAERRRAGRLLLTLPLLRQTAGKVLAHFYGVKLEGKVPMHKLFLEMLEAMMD

As to `Cc1ccc(O)cc1`, the call in assay [1], in assay [2], in [3], in assay [4], in assay [5] and in [6] was inactive. The call in assay [7], in assay [8], in assay [9], in [10], in [11] and in [12] was inactive. Further, the call in assay [13] and in [14] was inactive.
For `O=C(O)CC(O)C(=O)O` (stereo unspecified), the compound was called inactive in assay [1], in [15], in assay [3], in assay [4], in assay [5] and in [6]. For the same compound, the call in assay [7], in assay [8], in assay [9], in [10], in assay [11] and in [12] was inactive. Besides, the call in assay [13] and in assay [14] was inactive.
Broadly, the AC50 is the midpoint of the concentration-response curve, whichever way the signal moves. On to `CN(C)c1ccc(Cc2ccc(N(C)C)cc2)cc1`, for which the compound was classed as inactive in assay [1], in assay [3], in [4], in assay [7], in assay [8] and in [9]. Besides, the result in assay [10], in [16], in assay [14] and in assay [17] was inactive. Besides, the AC50 is 36.7 µM (active) in [2]; 100 µM (active) in assay [5]; 43.4 µM (active) in [6]; 130 µM (active) in [11]; 25.8 µM (active) in assay [12].
Consider `C1N2CN3CN1CN(C2)C3`, for which the compound was called inactive in assay [1], in assay [2], in [3], in assay [4], in [5] and in assay [6]. The result in assay [7], in assay [8], in [9], in assay [10], in assay [11] and in assay [12] was inactive. Moreover, the outcome in [14], in assay [18] and in assay [19] was inactive.
With `CCCCCCCCO`, the compound was called inactive in assay [1], in assay [2], in [3], in assay [4], in [5] and in [6]. Besides, the compound was called inactive in assay [7], in assay [8], in [10], in assay [11], in assay [12] and in [20]. In addition, the result in assay [14], in assay [18] and in assay [19] was inactive. For the same compound, the AC50 in assay [9] was 20.5 µM (active).
Take `NC(=O)NO`: the compound was classed as inactive in assay [1], in assay [15], in [3], in assay [4], in assay [5] and in assay [6]. Besides, the call in [7], in [8], in assay [9], in assay [10], in [11] and in [12] was inactive. Also, the call in assay [14] and in assay [19] was inactive.
Take `CC(C)CCCCCCOC(=O)c1ccc(C(=O)OCCCCCCC(C)C)c(C(=O)OCCCCCCC(C)C)c1`: the outcome in assay [1], in assay [15], in assay [2], in assay [3], in [4] and in [6] was inactive. In addition, the result in [7], in assay [8], in assay [9], in assay [10], in assay [11] and in [12] was inactive. Besides, the call in assay [14] and in [19] was inactive.
As for `COC(=O)c1ccccc1O`, the result in assay [1], in assay [15], in assay [3], in [4], in assay [5] and in assay [6] was inactive. In addition, the compound was classed as inactive in [7], in assay [8], in assay [9], in [10], in [11] and in assay [14]. The AC50 in [12] is 26.4 µM (active); in assay [20] it was 25.1 µM (active).
